Shown are actives, neighbours in structure and some others; about 7% of the full set was active somewhere.
PLK1 PBD block – inhibitors of human PLK1 polo-box domain binding | P53350 | Plk1 PBD binding of FITC phosphopeptide, fluorescence polarization | Potency, µM, for the others: max response, negative = inhibition, hits mostly inhibitors | 360,000 tested, 2.8% active; also: potency is read from the fitted curve at half-maximal effect; series mostly up to about 57 µM; % is scaled to controls: 0 for no effect and ±100 for the full control effect; nearly all actives have a fitted effect of over 65% in size
KAT2A inh – blocks human GCN5L2 histone acetyltransferase. Q92830. GCN5L2 HAT assay, ThioGlo1 CoA-SH fluorescence. Potency, µM (highest dose often 58.9 µM), inactives show at the top dose activity change, negative = inhibition, most hits filed as inhibitors. 390,000 tested, 0.21% active. AID 504327; also: potency is read from the fitted curve at half-maximal effect; % is scaled to controls: 0 for no effect and ±100 for the full control effect
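Free CoA generated was detected with ThioGlo1 (50uM) fluorescence at Ex340nm/Em540nm, read immediately and after 20 min at room temperature. Enzyme, 20 nM in HEPES pH 7.5 buffer, saw compounds 15 min before adding 75uM H3(1-25) peptide and 70uM acetyl-CoA.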
BAZ2B inh – inhibitors of human BAZ2B bromodomain | Potency, µM (top dose mostly 114 µM), for inactives: top-dose activity change, negative = inhibition, usual class: inhibitors | AID 504333 | 360,000 tested, 4.4% active | AlphaScreen BAZ2B-H3K14Ac peptide displacement; also: potency is read from the fitted curve at half-maximal effect; % is scaled to controls: 0 for no effect and ±100 for the full control effect; nearly all actives have a fitted effect of over 60% in size
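Protein-peptide AlphaScreen: BAZ2B 50 nM, b-H3K14Ac 50 nM, 1x PBS pH 7.4 + 0.01% Tween-20. Preincubation 30 min RT; cpd 30 min RT (top 110 uM); beads 20 min RT, light-protected.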
HP1b binding inh – inhibitors of HP1-beta chromodomain binding to methylated histone tails | AlphaScreen HP1-beta / biotin-H3K9me3 peptide binding | Potency, µM (series often up to 114 µM), without a hit: top-dose activity change, negative = inhibition, actives largely listed as inhibitors | 390,000 tested, 0.56% active | AID 540317; also: potency is read from the fitted curve at half-maximal effect; nearly all actives have a fitted effect of over 70% in size
Target sequence (P83916 whole entry, looked up): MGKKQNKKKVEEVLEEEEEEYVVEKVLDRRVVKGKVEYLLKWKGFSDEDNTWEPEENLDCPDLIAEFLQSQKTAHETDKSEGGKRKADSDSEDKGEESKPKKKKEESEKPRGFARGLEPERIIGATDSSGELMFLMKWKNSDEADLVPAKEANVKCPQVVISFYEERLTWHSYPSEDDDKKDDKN
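HP1-beta protein (50 nM final) preincubated 30 min at room temperature with biotinylated H3(1-18)K9me3 peptide (50 nM) in PBS pH 7.4, 0.01% Tween-20, then compound added for 30 min. AlphaScreen streptavidin donor/nickel chelate acceptor beads (10 ug/mL final), 30 min dark, luminescence read.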
PI5P4K alpha inh – PI5P4K alpha (human) kinase inhibition | max response, % | P48426 | 330,000 tested, 1.2% active | PI5P4Kalpha enzyme, ADP-Glo luminescence, 60 min; hits give low values; active = max response of -50% or lower; inconclusive = between -30% and -50%; inactive = -30% or higher; also: value at the top dose of about 77 µM; % is scaled to controls: 0 for no effect and ±100 for the full control effect
Target sequence (P48426 whole entry, looked up): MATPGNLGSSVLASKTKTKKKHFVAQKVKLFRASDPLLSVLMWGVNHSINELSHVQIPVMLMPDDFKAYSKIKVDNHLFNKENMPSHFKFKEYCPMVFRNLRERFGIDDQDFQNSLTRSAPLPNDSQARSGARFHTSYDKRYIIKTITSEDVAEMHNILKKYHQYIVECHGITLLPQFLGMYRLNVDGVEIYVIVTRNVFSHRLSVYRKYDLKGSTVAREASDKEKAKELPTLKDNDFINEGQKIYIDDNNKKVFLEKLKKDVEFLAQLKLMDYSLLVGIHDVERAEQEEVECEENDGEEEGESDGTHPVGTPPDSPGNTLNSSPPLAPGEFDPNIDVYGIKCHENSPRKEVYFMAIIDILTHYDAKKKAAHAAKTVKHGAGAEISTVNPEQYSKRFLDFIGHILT
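Luminescence from ADP-Glo served as readout of PI5P4Kalpha activity in a qHTS format. Reaction: enzyme, substrate, compound, ATP at 5 microM final, 60 min at RT.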
JMJD2A Tudor inh – JMJD2A Tudor domain (human) inhibition; AlphaScreen JMJD2A-Tudor / H3K4me3 peptide binding; AID 504339; O75164; Potency, µM (doses to about 114 µM), without a hit: top-dose activity change, negative = inhibition, hits mostly inhibitors; 390,000 tested, 4.4% active; also: potency is read from the fitted curve at half-maximal effect; % is scaled to controls: 0 for no effect and ±100 for the full control effect; nearly all actives have a fitted effect of over 50% in size
The depositor's hits bear a star; ? = inconclusive; nt = not tested or not shown; ! = repeats disagree; [ ] = dose if it differs, or a comment. Unless noted, calls follow the shape of the dose curve; as a rule, active = well fitted curve in the direction sought with a large enough effect; inconclusive = small, poorly fitted or top-dose-only effect, or another doubt; inactive = no such curve, though single readings can be large; an effect the other way counts as inactive or inconclusive.

SMILES | PLK1 PBD block | KAT2A inh | BAZ2B inh | HP1b binding inh | PI5P4K alpha inh | JMJD2A Tudor inh
O=C(NC1CCCC1)C(c1ccccn1)N(C(=O)c1csnn1)C1CCCCC1 (configuration not stated) | 27µM* | -3% | -1% | -13% | -19 | ?
CC(=O)c1c(C(C)=O)c(C)n(-c2ccc(O)cc2)c1C | -13% | nt | -39% | 6% | nt | -29%
COc1ccccc1Oc1ccc(NC(=O)Cc2ccccc2)cc1 | 0% | nt | nt | 66% | 3 | -7%
COc1ccc(NC(=O)CN2CCc3ccccc3C2)c(OC)c1 | 3% | 1% | -36% | 38% | 1 | -13%
C=CCc1ccc(OCCOCCNCCCC)c(OC)c1 | -6% | -4% | 50µM* | ? | -1 | 4µM*
Cc1cccc(CN2CCSCC2)c1 | -14% | -5% | ? | ? | -1 | 20µM*
O=C(/C=C/c1cccc(C(F)(F)F)c1)OCC(=O)N1CCN(c2ccccc2)CC1 | 4% | -2% | nt | 21% | 0 | -3%
Cc1noc(-c2ccccc2OCC(=O)Nc2ccccc2[N+](=O)[O-])n1 | nt | -5% | -24% | 34% | nt | -25%
CC1=NN(c2ccc(C)c(C)c2)C(=O)C1C(c1cccc(O)c1)C1C(=O)N(c2ccc(C)c(C)c2)N=C1C (configuration not stated) | 8.4µM* | -14% | ? | -17% | 4 | ?
O=C(OCC(=O)N1CCN(S(=O)(=O)c2ccc(Cl)cc2)CC1)c1cccc(OC(F)F)c1 | -8% | -3% | -4% | 39% | -2 | -4%
COc1ccc(OCc2cc(C(=O)NCC3CCCCO3)no2)c(Cl)c1 (configuration not stated) | 30µM* | -6% | 5% | 25% | -1 | ?
Cc1[nH]c2ccccc2c1C(c1ccccn1)N1CCCC1 (configuration not stated) | -23% | -2% | -24% | 29% | 0 | -11%
CCOC(=O)C(=O)Cc1cccnn1 | ? | nt | nt | ? | -24 | 3.5µM*
C=CCn1c(C)csc1=Nc1ccccc1C | 30µM* | 2% | 50µM* | 50µM* | -2 | 56µM*
Cc1[nH]n(-c2ccccc2)c(=O)c1C(c1cccc([N+](=O)[O-])c1)c1c(C)[nH]n(-c2ccccc2)c1=O | 24µM* | 1% | 28µM* | -28% | 2 | ?
Cn1cc(C(=O)NCCc2ccccc2)c(=O)c2cc(S(=O)(=O)N3CCOCC3)ccc21 | 30µM* | nt | nt | 11% | -22 | -31%[11.4 µM]
CCN1CCN(c2ccccc2NC(=O)C(C)Oc2ccc(C(C)=O)cc2)CC1 (configuration not stated) | 3% | -1% | -2% | 31% | -7 | 1%
O=C(Nc1ccc2c(c1)OCO2)C1Cc2ccccc2CN1S(=O)(=O)c1cccs1 (configuration not stated) | -10% | -8% | ? | -5% | -72* | ?
CCC(CC)C(=O)Nc1ccc2nc(SCC(=O)N3c4ccccc4CC3C)sc2c1 (configuration not stated) | nt | -12% | -17% | 35% | nt | -2%
Cc1ccc(NC(=O)Cc2ccc(Cl)cc2)cc1S(=O)(=O)N1CCCCCC1 | -3% | -7% | 9% | 32% | 7 | -9%
CC(C)N(CC#CCC(O)(c1ccccc1)c1ccccc1)CCO | -6% | 3% | 79µM* | 20% | 10 | -2%[11.4 µM]
CCOc1ccccc1NC(=O)C1=C(C)Nc2ncnn2C1c1ccccn1 (configuration not stated) | nt | -4% | -11% | 14%[57 µM] | nt | -12%
O=C(N/N=C/c1ccco1)C1CC1c1ccccc1 (configuration not stated) | -21% | 3% | 50µM* | ? | -50* | ?
CC1=CC(C)(C)Nc2cc(C)c(C)cc21 | -9% | 0% | 50µM* | ? | 6 | 50µM*
Cc1cccc(Cn2c(C)nc3c(N)c(C)c(C)cc32)c1 | -11% | -4% | -31% | ? | -7 | -7%[11.4 µM]
SMILES | PLK1 PBD block | KAT2A inh | BAZ2B inh | HP1b binding inh | PI5P4K alpha inh | JMJD2A Tudor inh
Cc1cc(OCc2cc(C(=O)N(C)CC3CCOCC3)no2)cc(C)c1Cl | 27µM* | -8% | 2% | 22% | -7 | ?
O=C(Cc1ccsc1)Nc1ccc(Cl)cc1Cl | 1% | -26% | 5% | 38% | 7 | 5%
COc1ccc(Br)cc1C1Sc2ccccc2NC2=C1C(=O)c1ccccc12 (configuration not stated) | nt | -5% | nt | 18% | nt | -8%
O=c1c2oc3ccccc3c2[nH]c(=S)n1-c1ccccc1 | 27µM* | -2% | 2% | -27% | 4 | ?
C=CC[n+]1c(C)csc1Nc1ccc(C(=O)O)cc1 | -13% | -13% | ? | 46% | 7 | -14%
CCOc1ccccc1NC(=O)CN1C(=O)COc2ccc(S(=O)(=O)N3CCCCCC3)cc21 | nt | -9% | -25% | 29% | nt | -8%
CN1CCC(=NNC(=O)C(=O)Nc2ccc(F)cc2)CC1 | -10% | -11% | -17% | 47% | -1 | -3%[11.4 µM]
CCCCOc1ccc(CNC(=O)Cn2ncn3c(cc4cc(F)ccc43)c2=O)cc1 | nt | -3% | 4% | 28% | nt | 1%
COc1ccc(-n2cc(CNCCc3cnc[nH]3)c(-c3cccc(F)c3)n2)cc1 | -13% | 5% | 50µM* | 2% | 2 | ?
Cc1ccc(C)c(CN2C(=O)CSc3ccc(C(=O)NCCc4ccc(Cl)cc4)cc32)c1 | nt | 1% | -1% | 3% | nt | ?
COc1ccc(OC)c(NC(=O)C2CCCN(S(=O)(=O)c3ccc4[nH]c(=O)ccc4c3)C2)c1 (configuration not stated) | nt | 1% | -34% | 19% | nt | -17%
O=[N+]([O-])c1cc(C(F)(F)F)cc([N+](=O)[O-])c1Sc1n[nH]c(C(F)(F)F)n1 | ? | -16% | -35% | 43% | -16 | 50µM*
CNC(=O)Nc1ccc(Cn2cc(C(F)(F)F)ccc2=O)cc1 | -9% | 22% | -21% | 50% | -7 | 8%
Oc1ccc(C(=S)N2CCCC2)cc1 | 24µM* | ? | -3% | -19% | -7 | -6%
CCN(CC)S(=O)(=O)c1ccc2oc(SCC(=O)NC3CC3)nc2c1 | 21µM* | -6% | ? | -22% | -14 | -1%

Bioassay records as filed in PubChem BioAssay.
